In PubChem BioAssay (Tox21):
Where “and” joins values, the source holds several entries; their conditions need not be identical. Identical values can stand only once. Results filed as inconclusive are left out. Entries that show only a call come without a potency. More than one record can exist for a structure, and the calls need not agree. Calls of active or inactive are those of the source. The call rests on the fitted dose curve; in most records, active means well fitted cell-killing curve with a large enough effect in the repeat runs; inconclusive means weak or mixed curves, or effect the other way; inactive means no such curve, though single readings can be large or run the other way.
Potency means the concentration at half of the fitted maximal effect.

Assay: qHTS assay for identifying genotoxic compounds that show differential cytotoxicity against isogenic chicken DT40 cell lines with known DNA damage response pathways - wild type cell line (AID 743012); further: nearly all actives have a fitted effect of over 60% in size
Settings: DT40 wild type chicken cells viability, CellTiter-Glo, 40 h; series mostly up to 68.4 µM
From the text: U.S. Tox21 Program National Center for Advancing Translational Sciences [NCATS] NIH Chemical Genomics Center [NCGC] U.S. Environmental Protection Agency [EPA] National Institutes of Environmental Health Sciences [NIEHS] National Toxicology Program [NTP] U.S. Food and Drug Administration [FDA] Tox21 Assay Overview: DNA repair pathways play a critical role in cellular homeostasis by repairing DNA damage induced by endogenous processes and xenobiotics. Isogenic chicken DT40 cell lines deficient in different DNA repair pathways can be used to identify genotoxic compounds and aid in characterizing the nature of the DNA damage induced. Two DNA repair-deficient cell lines with disrupted genes, Rad54/Ku70 or Rev3, were used to screen the Tox21 10K compound library. Possible genotoxicity was based on the presence of a significant increase in cytotoxicity in one or more of the DNA repair-deficient cell lines compared to that observed in the parental DNA repair-proficient cell line. CellTiter Glo viability assay (Promega, Madison, WI) was used to measure cell viability in these cells after compound treatment. This assay includes the data from the wild type cell line.
Tox21 Assay Protocol Summary: 300 DT40 wild type cells in 5 uL/well were dispensed into white, solid-bottom 1536-well plates using a Multidrop Combi (ThermoFisher Scientific, Waltham, MA) dispenser. After the assay plates were incubated at 37 C/5% CO2 for approximately 0.5 hour, 23 nL of compounds dissolved in DMSO, positive controls or DMSO only was transferred into the assay plate by a pintool work station (Kalypsys, San Diego, CA). The assay plates were incubated at 37 C/5% CO2 for 40 hours. After 5 uL per well of CellTiter-Glo reagent was added into each well of the assay plates, the plates were incubated for 30 min at room temperature and the luminescence intensity of the plates was measured using a ViewLux (PerkinElmer, Shelton, CT) plate reader.
With NC(=O)CN1CCCC1=O the Potency was “inactive”. With CCOC(=O)c1ccccc1N the Potency was “inactive”. For OC(c1ccc(Cl)cc1)(c1cncnc1)c1ccccc1Cl (stereo not given), the Potency was 10.9 µM (active). For O=C1C(Cl)=C(Cl)C(=O)c2ccccc21, the Potency was 2.18 µM (active) and 486 nM (active). In the case of CCNc1nc(Cl)nc(NC(C)(C)C#N)n1, the Potency was “inactive”. In the case of Nc1ncn[nH]1, the Potency was “inactive”. With C=CC(=O)OCC(CC)(COC(=O)C=C)COC(=O)C=C the Potency was 2.8 µM (active) and 3.06 µM (active). In the case of CSc1nc(NC(C)C)nc(NC(C)C)n1, the Potency was “inactive”. With Brc1ccc(Br)cc1 the Potency was “inactive”. With Cc1ccc([N+](=O)[O-])cc1 the Potency was “inactive”. In the case of CCC(=O)Nc1ccc(Cl)c(Cl)c1, the Potency was “inactive”. In the case of N#CC(c1ccccc1)c1ccccc1, the Potency was “inactive”. With CCOP(=S)(OCC)SCSC(C)(C)C the Potency was “inactive”. With ClC(Cl)=C(Cl)C(Cl)=C(Cl)Cl the Potency was “inactive”. In the case of CC(C)COC(=O)c1ccccc1C(=O)OCC(C)C, the Potency was 27.3 µM (active). In the case of CC(C)CON=O, the Potency was “inactive”. For CN(C)c1ccccc1, the Potency was “inactive”. For CCC[CH2][Sn]([Cl])([CH2]CCC)[CH2]CCC, the Potency was 546 nM (active) and 486 nM (active). In the case of CCCCOC(=O)COC(=O)c1ccccc1C(=O)OCCCC, the Potency was “inactive”. In the case of CCCCC(C#N)(Cn1cncn1)c1ccc(Cl)cc1 (stereo not given), the Potency was 61.1 µM (active). In the case of CCCCCCCCCC(CC)c1ccc(S(=O)(=O)O)cc1 (stereo not given), the Potency was “inactive and 18.8 µM (active)”. In the case of CC(C)(c1ccccc1)c1ccc(O)cc1, the Potency was 21.7 µM (active). In the case of CCCCCCCCCCCCCl, the Potency was “inactive”. For O=P(OCCCl)(OCCCl)OCCCl, the Potency was “inactive”. With O=S(=O)(O)C(F)(F)C(F)(F)C(F)(F)C(F)(F)C(F)(F)C(F)(F)C(F)(F)C(F)(F)F the Potency was “inactive and 54.5 µM (active)”. With C=CC(Cl)CCl (stereo not given) the Potency was “inactive”. With CC1=C(C(=O)Nc2ccccc2)SCCO1 the Potency was 62.1 µM (active) and 17.2 µM (active). With C[N+](C)(C)C the Potency was “inactive”. With CCOP(=S)(OCC)OP(=S)(OCC)OCC the Potency was “inactive”. In the case of CC(C)(C#N)N=NC(C)(C)C#N, the Potency was “inactive”. With CC(C)=CC1C(C(=O)OCc2cccc(Oc3ccccc3)c2)C1(C)C (stereo not given) the Potency was “inactive”. With Clc1ccc(C(Cl)(Cl)Cl)cc1 the Potency was “inactive”. In the case of CC1CC(=O)O1 (stereo not given), the Potency was “inactive”. For COc1ccc(O)c(C(C)(C)C)c1, the Potency was “inactive”. In the case of Cl, the Potency was “inactive and 54.5 µM (active)”. In the case of CCCCOCC1CO1 (stereo not given), the Potency was “inactive”. For CC(C)(O)C(=O)Nc1ccc([N+](=O)[O-])c(C(F)(F)F)c1, the Potency was 55.6 µM (active) and 5.62 µM (active). With N#CCCCCC#N the Potency was “inactive”. For CCNCC, the Potency was “inactive”. In the case of COc1ccc(CO)cc1, the Potency was “inactive”.
